MPTP block: mitochondrial permeability transition pore inhibitors, primary screen, biochemical, isolated mouse mitochondria, absorbance; Ca2+ swelling absorbance, 30 min; AID 602449, 2012; inhibition, % at 10 µM; actives 1.4% (n = 360,000);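 active = inhibition of 50% or more, scaled per plate between neutral and stimulator controls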
aDG glyco up: activators of alpha-DG glycosylation, primary screen, uHTS, Pro5-aDG cells, AlphaScreen. alpha-DG glycosylation AlphaScreen (IIH6); 0% Pro5, 100% B10-LARGE cell signal. actives 0.22% (n = 360,000). AID 624168, 2012. activation, % at 10 µM;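 active = activation of at least 8% versus controls, or a plate z-score of at least 8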;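 also: Pro5 are CHO cells carrying HIG-tagged alpha-DG that lacks glycosylation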
NadD inh: inhibitors of S. aureus NadD, primary screen, biochemical, colorimetric, uHTS; Nicotinate-nucleotide adenylyltransferase NadD (Staphylococcus aureus N315); purified NadD enzyme, colorimetric absorbance read-out; inhibition, % at 20 µM; actives 0.78% (n = 360,000); in the data active = inhibition above about 26%
TAG inh: inhibitors of triacylglycerol accumulation, primary screen, cell-based, uHTS, fluorescence, H9c2. inhibition, % at 12.5 µM. AID 651582, 2012. actives 0.66% (n = 230,000). H9c2 cells, Nile Red lipid (TAG) fluorescence; cells loaded with 200 µM oleic acid;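 active = pattern-corrected inhibition of lipid staining of at least 50% with the nuclear-stain viability signal not falling by more than 50%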
aDG glyco conf: alpha-DG glycosylation enhancers, retest, confirmation, single concentration, Pro5-aDG cells | actives 17% (n = 600) | AID 651671, 2012 | shares compounds with aDG glyco up | activation, % at 10 µM (by protocol) | IIH6 AlphaLISA; scaled to LARGE-overexpressing B10 cells as 100%;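 active = activation of at least 7% in one or more replicates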;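 also: cells exposed to compound for two days before detection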
Hits are given with their value; i = inactive; nt = no result given. In the library only some 2.7% were active in any assay of this set; here they are far more common.

SMILES	MPTP block	aDG glyco up	NadD inh	TAG inh	aDG glyco conf
CC(=O)N1CCc2cc(S(=O)(=O)C(C)CC(=O)Nc3ccc(OC(F)(F)F)cc3)ccc21 (configuration not stated)	i	i	i	nt	nt
CCN1CCN(c2ccc(NC(=O)COc3ccc(Cl)cc3C)cc2)CC1	i	5.2	i	i	i
COc1cccc(CC(=O)OCC(=O)N(C)CC(=O)Nc2ccc(Cl)c(C(F)(F)F)c2)c1	i	i	i	i	nt
Cc1ccn(CCC(=O)Nc2ccc(-c3ccno3)cc2)n1	i	i	i	nt	nt
O=C(CSc1cccs1)Nc1ccc(Cl)cc1	i	3.1	i	i	i
CCOC(=O)N1CCN(C(=O)c2ccc3c(c2)N=C(C)c2cc(Cl)ccc2S3)CC1	i	i	i	nt	nt
CN(C)c1nc(N)nc(CSc2nnnn2-c2ccc(Cl)cc2)n1	i	i	i	i	nt
COc1ccc(NC(=O)Cc2c(C)n(C(=O)c3ccc(Cl)cc3)c3ccc(OC)cc23)cc1	i	i	i	i	nt
COc1ccc(Cc2nc3ccc(C(=O)NC(C)Cc4ncccc4C)cc3o2)cc1OC (configuration not stated)	i	i	i	i	nt
Cc1ccc(OCCCNC2CCCC2)cc1	i	i	i	nt	nt
CCc1ccc(C2c3[nH]c4ccccc4c3CCN2C(=O)CN2CCN(CC)CC2)cc1 (configuration not stated)	i	8.0	i	i	12.5
CCN(CC)S(=O)(=O)c1ccc2[nH]c(=O)cc(C(=O)Nc3cccc(C(C)=O)c3)c2c1	i	9.2	i	i	i
O=C(C[C@H]1CC[C@H]2[C@@H](COC[C@@H](O)CN2S(=O)(=O)c2ccc(F)cc2)O1)N[C@@H]1CCN(Cc2ccccc2)C1	i	i	nt	nt	nt
NN=C1c2ccccc2-c2ccc(N)cc21	i	i	i	i	nt
CCCNC(C)C(=O)Nc1c(C)csc1C(=O)OC (configuration not stated)	i	i	i	i	nt
Cc1cc(C(=O)COC(=O)C2=COCCO2)c(C)n1-c1ccccc1	i	i	i	i	nt
COC(=O)c1ccc2c(c1C(=O)OC)CN(S(=O)(=O)C(C)(C)C)[C@H]2CCO	i	i	i	i	nt
O=C(Cn1c(=O)oc2cc(S(=O)(=O)N3CCCC3)ccc21)Nc1ccccn1	i	i	i	i	nt
CCn1c(SCC(=O)Nc2cccc(NC(C)=O)c2)nnc1-c1ccco1	i	i	i	nt	nt
CN(CC(=O)Nc1cccc(F)c1)C(=O)c1cccc(S(=O)(=O)N2CCN(c3ccccc3)CC2)c1	i	8.0	i	i	i
COc1cccc(-n2cc(CNCc3cn(C)nc3-c3ccccc3F)cn2)c1	i	i	i	i	nt
COc1cc(-c2nnc(COc3ccc(Cl)cc3C)o2)cc(OC)c1OC	i	6.8	i	i	i
O=C(Cn1ncc2c(=O)oc3ccccc3c21)NCC1COc2ccccc2O1 (configuration not stated)	i	8.2	i	i	i
CCN(CC)CCCN(C(=O)c1ccccc1F)c1nc(-c2ccc(OC)cc2)cs1	i	4.0	i	i	i
CC(=O)Nc1nc(CC(=O)c2ccccc2)cs1	i	8.4	i	i	i
SMILES	MPTP block	aDG glyco up	NadD inh	TAG inh	aDG glyco conf
O=C(Nc1ccc(N2CCCCCC2)cc1)c1cccc(S(=O)(=O)N2CCOCC2)c1	i	2.8	i	i	i
CC(C)NC(=O)N(C)C[C@H]1Oc2ccc(NS(=O)(=O)c3cn(C)cn3)cc2C(=O)N([C@H](C)CO)C[C@@H]1C	i	9.3	i	i	i
COc1ccc(C(C(=O)NC(C)(C)C)N(C[C@H]2CC[C@@H]([C@@H]3CC[C@H](CO)O3)O2)C(=O)c2ccccc2)cc1 (some centres not stated)	i	i	i	i	nt
COc1ccc(CCNC(=O)Cn2c(-c3nonc3N)nc3ccccc32)cc1OC	i	i	i	i	nt
O=C(CNC(=O)c1ccccc1Cl)N/N=C/c1ccc([N+](=O)[O-])s1	i	11.8	i	nt	6.5
CCCCOc1ccc(C(=O)NCC(=O)NCc2ccccn2)cc1	i	7.3	i	i	i
